Values joined by “and” are separate entries in the source; they are usually repeats but may differ in a detail not shown here. Identical values can stand only once. The campaign covered roughly 5,500 compounds. About 2,000 (36%) were called active. Another 18% or so got no clear call; they are omitted. Rule as the data show it: active = normalized growth mostly below about 0.91 (no sharp cut-off); inconclusive = no clear call, values can overlap the other calls; inactive = mostly above about 0.92. The list shows a part of the results.
Experiment: chemical genetic growth profiling, strain panel (AID 1159580);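 also: tested at 20 µM; growth read once vehicle control cultures reached saturation at 30 °C; 1 = growth at the plate median or of vehicle wells; lower values mean less growth of the strain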
Conditions: S. cerevisiae deletion strains, growth OD

Measured: normalized growth

CN(Cc1cc(Br)cc(Br)c1N)C1CCCCC1
active: locus YJR066W, strain TOR1, hits give low values 0.81
inactive: locus YAL021C, strain ccr4, hits give low values 0.979 | locus YAL026C, strain drs2, hits give low values 1.03 | locus YAL030W, strain snc1, hits give low values 1.06 | locus YBL061C, strain skt5, hits give low values 1.03 | locus YBR009C, strain hhf1, hits give low values 1 | locus YBR021W, strain FUR4, hits give low values 0.948 | locus YBR023C, strain chs3, hits give low values 1.03 | locus YBR171W, strain sec66, hits give low values 1.06 | locus YBR229C, strain ROT2, hits give low values 1.01 | locus YBR231C, strain swc5, hits give low values 1.02 | locus YBR279W, strain paf1, hits give low values 1.02 | locus YCL011C, strain gbp2, hits give low values 1.02 | locus YCL016C, strain dcc1, hits give low values 1.01 | locus YCL029C, strain bik1, hits give low values 1.02 | locus YCL061C, strain MRC1, hits give low values 1.01 | locus YCL069W, strain vba3, hits give low values 1.03 | locus YCR088W, strain abp1, hits give low values 1.05 | locus YDL005C, strain med2, hits give low values 1.07 | locus YDL035C, strain GPR1, hits give low values 0.943 | locus YDL040C, strain nat1, hits give low values 1.03 | locus YDL074C, strain BRE1, hits give low values 0.954 | locus YDL101C, strain DUN1, hits give low values 0.999 | locus YDL134C, strain PPH21, hits give low values 1 | locus YDL185W, strain tfp1, hits give low values 1.02 | locus YDL192W, strain arf1, hits give low values 1.02 | locus YDR001C, strain nth1, hits give low values 1.03 | locus YDR069C, strain doa4, hits give low values 0.983 | locus YDR101C, strain arx1, hits give low values 0.999 | locus YDR137W, strain rgp1, hits give low values 1.03 | locus YDR159W, strain sac3, hits give low values 1.09 | locus YDR162C, strain NBP2, hits give low values 1.02 | locus YDR195W, strain ref2 1.13 | locus YDR297W, strain sur2, hits give low values 1.03 | locus YDR318W, strain mcm21, hits give low values 0.982 | locus YDR334W, strain swr1, hits give low values 1.03 | locus YDR335W, strain msn5, hits give low values 1.02 | locus YDR388W, hits give low values 1.01 | locus YDR392W, strain spt3, hits give low values 0.975 | locus YDR502C, strain sam2, hits give low values 0.996 | locus YEL003W, strain gim4, hits give low values 1.01 | locus YEL037C, strain rad23, hits give low values 1.03 | locus YEL061C, strain CIN8 (second series), hits give low values 0.991 | locus YEL061C, strain CIN8, hits give low values 0.975 | locus YER015W, strain faa2, hits give low values 1.03 | locus YER016W, strain bim1, hits give low values 0.988 | locus YER110C, hits give low values 1.03 | locus YER111C, strain swi4, hits give low values 1.04 | locus YER155C, strain BEM2 (second series), hits give low values 1.03 | locus YER155C, strain BEM2, hits give low values 1.01 | locus YER167W, strain BCK2, hits give low values 1.02 | locus YFR010W, strain ubp6, hits give low values 0.994 | locus YGL078C, strain dbp3, hits give low values 1.02 | locus YGL086W, strain mad1, hits give low values 0.967 | locus YGL167C, strain pmr1, hits give low values 1.03 | locus YGL173C, strain kem1, hits give low values 0.995 | locus YGL227W, strain vid30, hits give low values 1.04 | locus YGL240W, strain doc1, hits give low values 0.965 | locus YGL248W, strain PDE1, hits give low values 0.984 | locus YGL253W, strain hxk2, hits give low values 1.03 | locus YGR135W, strain pre9, hits give low values 1.02 | locus YGR252W, strain gcn5, hits give low values 0.84 | locus YHR013C, strain ard1, hits give low values 1.06 | locus YHR027C, strain rpn1, hits give low values 1.01 | locus YHR030C, strain SLT2, hits give low values 1.02 and 0.894 | locus YHR079C, strain IRE1 (second series), hits give low values 1.02 | locus YHR079C, strain IRE1, hits give low values 0.936 | locus YHR094C, strain hxt1, hits give low values 1.03 | locus YHR129C, strain ARP1, hits give low values 1.01 | locus YHR142W, strain chs7, hits give low values 1.06 | locus YHR200W, strain rpn10, hits give low values 1.01 | locus YIL066C, strain RNR3, hits give low values 0.991 | locus YIL073C, strain SPO22, hits give low values 1.06 | locus YIL125W, strain kgd1, hits give low values 1.01 | locus YIR030C, strain dcg1, hits give low values 1.02 | locus YJL092W, strain hpr5, hits give low values 1.03 | locus YJL095W, strain BCK1 (second series), hits give low values 1.02 | locus YJL095W, strain BCK1, hits give low values 0.97 and 0.902 | locus YJL115W, strain asf1, hits give low values 1.06 | locus YJL129C, strain trk1, hits give low values 1.03 | locus YJL134W, strain LCB3, hits give low values 1.02 | locus YJL154C, strain vps35, hits give low values 1.03 | locus YJL164C, strain tpk1, hits give low values 1.02 | locus YJL166W, strain qcr8, hits give low values 1 | locus YJL168C, strain set2, hits give low values 1.02 | locus YJL187C, strain SWE1 (second series), hits give low values 0.974 | locus YJR043C, strain POL32, hits give low values 0.987
